Inconclusive results are not listed. The source made the active and inactive calls. Unless noted, calls follow the shape of the dose curve; as a rule, active = well fitted curve in the direction sought with a large enough effect; inconclusive = small, poorly fitted or top-dose-only effect, or another doubt; inactive = no such curve, though single readings can be large; an effect the other way counts as inactive or inconclusive.
Key:
[1] = Cell Viability - BJ (AID 421; calls by dose curve;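 also: potency is read from the fitted curve at half-maximal effect; cells exposed to compound for 40 hours at 37 °C before readout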); details: BJ fibroblast viability, qHTS
Procedure, shortened: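 Cytotoxicity in human BJ foreskin fibroblasts is scored as loss of cellular ATP after a 40-hour exposure, measured by luciferase luminescence. Controls are DMSO and 100 uM tamoxifen.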

[2] = Cell Viability - Jurkat (AID 426;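 active = dose-dependent loss of cell ATP signal giving a full or clear fitted curve, ranked by lower potency value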;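 also: potency is read from the fitted curve at half-maximal effect; cells exposed to compound for 40 hours at 37 °C before ATP read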); details: qHTS
Procedure, shortened: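 Cytotoxicity taken as drop in cellular ATP (CellTiter-Glo luminescence, 20 min room temperature) after 40 hr, 37C treatment of 5000 Jurkat Clone E6-1 cells per well; concentration-response fitted with Hill equation for AC50.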

[3] = Cell Viability - Hek293 (AID 427;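 active = compounds whose dose-response curve shows a full or clear partial loss of cell viability, called from curve shape rather than a numeric limit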;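 also: potency is read from the fitted curve at half-maximal effect; cells exposed to compound for 40 hours at 37 °C before reading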); details: qHTS
Procedure, shortened: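 qHTS, human embryonic kidney (adenovirus-transformed) cells; 40 hr cpd, 37 °C; CellTiter-Glo ATP luminescence. Norm: DMSO = 0, 100 uM tamoxifen = 100% inhibition. Hill-fit AC50.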

[4] = Cell Viability - HepG2 (AID 433; calls by dose curve;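 also: potency is read from the fitted curve at half-maximal effect; cells exposed to compound for 40 hours; potency for ATP loss meaning cytotoxicity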); details: qHTS
Procedure, shortened: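 Cytotoxicity read as ATP loss (CellTiter-Glo luminescence) after 40 hr compound exposure of HepG2, 1500 cells/well, 37 °C. AC50 by Hill equation; 0% set by DMSO, 100% inhibition by 100 uM tamoxifen.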

[5] = Cell Viability - MRC5 (AID 434; calls by dose curve;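 also: potency is read from the fitted curve at half-maximal effect; cells exposed to compound for 40 hours at 37 °C; potency reflects cytotoxicity seen as loss of intracellular ATP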); details: MRC5 lung fibroblast viability, qHTS
Procedure, shortened: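 ATP luminescence read-out (CellTiter-Glo, 20 min RT) after 40 hr, 37 °C compound exposure of 1500 MRC5 cells/well. Data normalized to DMSO (basal) and 100 uM tamoxifen (100% inhibition); AC50 from standard Hill equation.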

[6] = Cell Viability - N2a (AID 540); details: N2a mouse neuroblastoma cell viability; at 92.2 µM (top of the series);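 also: plate controls were DMSO alone for no effect and tamoxifen control for full effect; nearly all actives have a fitted effect of over 45% in size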
Procedure, shortened: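 CellTiter-Glo ATP luminescence, read 20 min after reagent at room temperature, reported viability following 40 h compound treatment at 37 °C. N2a mouse neuroblastoma cells seeded 1500/well; Hill equation gave AC50.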

[7] = Cell Viability - NIH 3T3 (AID 541); details: NIH 3T3 cell viability, qHTS; at 92.2 µM (top of the series);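 also: cells exposed to compound for 40 hours; plate controls were DMSO alone for no effect and tamoxifen positive control for full effect; nearly all actives have a fitted effect of over 25% in size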
Procedure, shortened: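 Intracellular ATP (CellTiter-Glo luminescence, 20 min at room temperature) measured after 40 hr compound exposure at 37 °C of 1000 NIH 3T3 mouse fibroblasts/well in complete medium; AC50 derived by Hill-equation modelling of qHTS concentration-response curves.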

[8] = Cell Viability - H-4-II-E (AID 543);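 also: cells exposed to compound for 40 hours; % is scaled to controls: 0 for no effect and ±100 for the full control effect; nearly all actives have a fitted effect of over 35% in size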
Procedure, shortened: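 CellTiter-Glo luminescence (intracellular ATP) measured after 40 h compound exposure at 37 °C in H-4-II-E rat hepatoma cells seeded at 1500/well. Values are AC50s fitted with the standard Hill equation.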

[9] = Cell Viability - SH-SY5Y (AID 544);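 also: cells exposed to compound for 40 hours; 0% = DMSO alone and -100% = 100 µM tamoxifen; nearly all actives have a fitted effect of over 55% in size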
Procedure, shortened: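 Cytotoxicity measured via ATP-dependent luciferase luminescence (CellTiter-Glo) following 40 h, 37 °C exposure of 1500 SH-SY5Y cells per well. Concentration-response data were fitted with the standard Hill equation to give AC50.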

[10] = Cell Viability - Renal Proximal Tubule (AID 545);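 also: cells exposed to compound for 40 hours; 0% = DMSO only and -100% = 100 µM tamoxifen; nearly all actives have a fitted effect of over 40% in size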
Procedure, shortened: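 Viability taken as intracellular ATP (CellTiter-Glo luminescence) after 40 hr, 37 °C compound treatment of primary proximal tubule cells from rat kidney, 1000 cells/well; Hill-equation fits of qHTS concentration-response data gave AC50.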

[11] = Cell Viability - Mesenchymal (AID 546);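 also: cells exposed to compound for 40 hours before reading; 0% = DMSO only and -100% = 100 µM tamoxifen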
Procedure, shortened: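 Human renal mesenchymal cells (glomerulus-derived), 1000 cells/well, 5 hr 37 °C pre-incubation; compound 40 hr, 37 °C; CellTiter-Glo, 20 min RT; luminescence; AC50 via Hill equation.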

[12] = Cellular Toxicity (caspase-3) HepG2 (AID 654);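 also: cells exposed to compound for 16 hours before reading; 0% = DMSO alone and 100% = caspase signal from 100 µM tamoxifen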
Procedure, shortened: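 Caspase 3/7 activation is measured as a luminescence increase (aminoluciferin substrate) after 16 h compound exposure of human hepatocarcinoma HepG2 cells. AC50 values are Hill fits, scaled between DMSO baseline and 100 uM tamoxifen stimulation.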

[13] = Cellular Toxicity (caspase-3) Jurkat (AID 655);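 also: cells exposed to compound for 16 h at 37 °C before reading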
Procedure, shortened: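 Luminescent Caspase-Glo 3/7 read-out (20 min, room temperature) after 16 h compound treatment at 37 C of 5000 Jurkat cells per well. AC50 derived by Hill-equation fitting, scaled between DMSO basal and 100 uM tamoxifen stimulation.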

[14] = Cellular Toxicity (caspase-3) HUV-EC-C (AID 656);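 also: 0% = DMSO basal and 100% = 100 µM tamoxifen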
Procedure, shortened: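 Luminescent Caspase-Glo 3/7 readout after 16 h, 37 °C compound exposure of HUV-EC-C endothelial cells, 1000 per well, complete medium. AC50 derived by Hill fitting, with DMSO as baseline and 100 uM tamoxifen as full activation.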

[15] = Cellular Toxicity (caspase-3) SHSY5Y (AID 657)
Procedure, shortened: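 Luminescent Caspase-Glo 3/7 read-out, 1 hr room temperature, follows 16 hours of compound treatment of SH-SY5Y cells at 37 °C. Normalization: DMSO basal, 10 uM staurosporine as 100%; AC50 values from Hill-equation concentration-response fits.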

[16] = Cellular Toxicity (caspase-3) BJ (AID 658);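 also: 0% = DMSO basal and 100% = 10 µM staurosporine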
Procedure, shortened: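 qHTS, BJ fibroblasts, 1000 cells/well; 5 hr preincubation, 16 hr compound, 37 °C; Caspase-Glo 3/7 reagent, 1 hr RT; luminescence. DMSO = 0%, 10 uM staurosporine = 100%. Hill-equation AC50.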

[17] = Cellular Toxicity (caspase-3) MRC-5 (AID 659);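 also: 0% = DMSO basal and 100% = 10 µM staurosporine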
Procedure, shortened: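 MRC-5 fibroblasts, 1500/well; 16 h cpd, 37 °C; Caspase-Glo 3/7, 1 h RT; lumi read. Norm: DMSO = 0%, 10 uM staurosporine = 100%. Hill-fit AC50 from qHTS conc-response.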

[18] = Cellular Toxicity (caspase-3) Mesangial (AID 660);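 also: combined caspase 3 and 7 activity read by Caspase-Glo luminescence; cells exposed to compound for 16 h before the caspase read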
Procedure, shortened: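 Caspase 3/7 activation measured by Caspase-Glo 3/7 luminescence (20 min, room temperature) following 16 h exposure of mesangial cells (1000/well); AC50 from Hill-equation fit, normalized to DMSO and 100 uM tamoxifen.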

[19] = Cellular Toxicity (caspase-3) SK-N-SH (AID 661);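 also: 0% = DMSO basal and 100% = 10 µM staurosporine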
Procedure, shortened: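 Caspase 3/7 activation was read by luminogenic substrate cleavage after 16 hour treatment of SK-N-SH cells. Signal was scaled between DMSO and 10 uM staurosporine, and concentration-response data were fitted with the Hill equation for AC50.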

[20] = Cellular Toxicity (caspase-3) H-4-II-E (AID 663);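 also: cells exposed to compound for 16 hr before readout; 0% = DMSO basal and 100% = 100 µM tamoxifen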
Procedure, shortened: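 H-4-II-E rat hepatoma, 1500 cells/well, 5 hr settle at 37 °C; compound 16 hr, 37 °C, complete medium; Caspase-Glo 3/7, 20 min RT; luminescence. DMSO = 0%, 100 uM tamoxifen = 100%; Hill-equation AC50.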

[21] = Cellular Toxicity (caspase-3) Hek293 (AID 664);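 also: cells exposed to compound for 16 h at 37 °C before readout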
Procedure, shortened: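 Concentration-response qHTS: caspase 3/7 activation measured by luminescent aminoluciferin substrate cleavage after 16 h compound exposure of Hek 293 cells. AC50 from Hill equation, with DMSO as basal and 100 uM tamoxifen as 100%.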

[22] = Cellular Toxicity (caspase-3) N2a (AID 665);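 also: compound exposure lasted 16 h at 37 °C before readout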
Procedure, shortened: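 Caspase-3/7 activation measured as luminescence from Caspase-Glo reagent (1 h, room temperature) after 16 h compound exposure of mouse N2a cells. AC50 values from Hill-equation concentration-response, scaled between DMSO and 10 uM staurosporine.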

[23] = Cellular Toxicity (caspase-3) NIH 3T3 (AID 666);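 also: caspase signal read after 16 h compound exposure; 0% = DMSO basal and 100% = 100 µM tamoxifen stimulation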
Procedure, shortened: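 Caspase-Glo 3/7 luminescence reported caspase activation in 1000 NIH 3T3 cells/well after 16 h compound exposure at 37 C. DMSO set basal and 100 uM tamoxifen set 100% stimulation; concentration-response modeled with the Hill equation for AC50.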

COC(=O)c1ccccc1C(=O)OC
inactive: Potency [1] > 92 µM | Potency [2] > 92 µM | Potency [3] > 92 µM | Potency [4] > 92 µM | Potency [5] > 92 µM | activity change, negative = cytotoxicity [6] 4.28% | activity change, negative = cytotoxicity [7] 2.58% | outcome [8] | outcome [9] | outcome [10] | outcome [11] | outcome [12] | outcome [13] | outcome [14] | outcome [15] | outcome [16] | outcome [17] | outcome [18] | outcome [19] | outcome [20] | outcome [21] | outcome [22] | outcome [23]

Source: PubChem BioAssay (NCATS)
